Cruzain inh noDet: qHTS Assay for Promiscuous and Specific Inhibitors of Cruzain (without detergent). Potency, µM, inactives show max response, negative = inhibition, most hits filed as inhibitors. purified cruzain, Z-FR-AMC fluorescence, no detergent. Cruzipain (Trypanosoma cruzi), P25779. 200,000 compounds, 2.3% hits;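 further: plate controls were enzyme without inhibitor for no effect and buffer without enzyme for full effect; nearly all actives have a fitted effect of over 40% in size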
Target sequence (P25779 123-467 limits assumed): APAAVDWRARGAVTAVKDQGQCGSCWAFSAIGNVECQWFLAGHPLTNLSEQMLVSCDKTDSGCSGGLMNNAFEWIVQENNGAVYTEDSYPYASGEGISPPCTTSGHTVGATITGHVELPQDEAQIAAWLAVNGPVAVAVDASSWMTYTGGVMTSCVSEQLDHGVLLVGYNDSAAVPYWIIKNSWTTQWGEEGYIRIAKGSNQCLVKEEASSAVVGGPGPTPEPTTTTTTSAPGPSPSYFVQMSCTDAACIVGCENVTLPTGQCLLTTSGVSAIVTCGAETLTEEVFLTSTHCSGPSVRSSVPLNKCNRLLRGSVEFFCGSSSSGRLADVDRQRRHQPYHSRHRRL
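Purified cruzain at 1.5 nM, pre-incubated 15 min with compound at room temperature in 100 mM sodium acetate pH 5.5, 5 mM DTT, 0.00005% Triton X-100. Reaction started with 2 uM Z-FR-AMC; AMC fluorescence increase over 60 s gives rate.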
Cruzain inh Det: qHTS Assay for Promiscuous and Specific Inhibitors of Cruzain (with detergent). purified cruzain, Z-FR-AMC fluorescence, 0.01% Triton. Potency, µM, for the others: max response, negative = inhibition, hits mostly inhibitors. 200,000 compounds, 0.43% hits. AID 1478, 2009;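 further: plate controls were neutral wells for no effect and buffer without enzyme for full effect; nearly all actives have a fitted effect of over 40% in size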
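Steps: dispense cruzain (1.5 nM final) in acetate buffer pH 5.5 with DTT and 0.01% Triton X-100; pin-transfer compounds; incubate 15 min RT; add Z-FR-AMC (2 uM final); read fluorescence every 30 s, using the 60 s intensity change.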
NS1 function inh: qHTS Assay for Inhibitors of Influenza NS1 Protein Function; Potency, µM (series often up to 46.1 µM), inactives show at the highest dose activity, positive = more growth; 270,000 compounds, 0.4% hits; calls by dose curve; further: actives are rising curves; nearly all actives have a fitted effect of over 50% in size
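Growth recovery, yeast-based: influenza A NS1 expressed in S. cerevisiae causes slow growth, and suppressors are detected by OD600. The parent strain without NS1 is used as positive control.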
An asterisk follows results filed as active. Shown is part of a subset that was picked to be rich in hits. Unless noted, the call rests on the fitted dose curve; in most records, active means well fitted curve in the direction sought with a large enough effect; inconclusive means small, poorly fitted or top-dose-only effect, or another doubt; inactive means no such curve, though single readings can be large; an effect the other way counts as inactive or inconclusive. Potency means the concentration at half of the fitted maximal effect.

Screening O=C(C/C=N/OCc1c(Cl)cccc1Cl)c1cnc(-c2ccccc2)s1 returned Cruzain inh noDet 12.6µM*, Cruzain inh Det 1.0% and NS1 function inh 3.8%.
For COc1ccccc1-n1c(SCC(=O)Nc2ccccc2C)nc(O)cc1=O the results were Cruzain inh noDet -11.2%, Cruzain inh Det -13.0% and NS1 function inh inconclusive.
Screening C[C@@]1(C(NC(=O)c2cccs2)c2ccc(-c3ccccc3)cc2)C[C@H]1C1CCCCC1 (stereo not given in full) returned Cruzain inh noDet 3.98µM* and Cruzain inh Det 3.5%.
`Fc1ccc(NC(=S)Nc2ccc(Cl)cc2Cl)cc1` gave NS1 function inh -6.2%.
`CCS(=O)(=O)c1c(Nc2cc(C)ccc2C)sc(C(=O)c2ccccc2)c1N` gave Cruzain inh noDet -8.7% and Cruzain inh Det -7.8%.
For CCc1nnc2n1N(C(C)=O)C(c1ccc(C(C)(C)C)cc1)=C(C(C)=O)S2 the results were Cruzain inh noDet inconclusive and Cruzain inh Det -10.0%.
For Cc1ccc2c(c1)C(c1ccccc1)N(C(=O)COc1ccc(Cl)cc1Cl)CC(=O)N2 (stereo not given) the results were Cruzain inh noDet inconclusive and Cruzain inh Det -7.5%.
Screening Cc1ccc(Cl)cc1Nc1nc(-c2sc(NC(=O)c3ccccc3)nc2C)cs1 returned Cruzain inh noDet 6.31µM*, Cruzain inh Det 3.7% and NS1 function inh 20.7%.
`FC(F)Sc1ccc(NC(=S)NC2CCC(NC(=S)Nc3ccc(SC(F)F)cc3)CC2)cc1` (stereo not given) gave Cruzain inh noDet 15.8µM*, Cruzain inh Det 2.3% and NS1 function inh 5.4%.
Screening COc1cccc(C(=O)c2sc(Nc3ccc(F)c(Cl)c3)nc2N)c1 returned Cruzain inh noDet -28.3% and Cruzain inh Det -0.7%.
For Cc1cccc(S(=O)(=O)N2CN(Cc3ccco3)c3nc4ccccc4nc32)c1 the results were Cruzain inh noDet 25.1µM*, Cruzain inh Det -7.7% and NS1 function inh -3.7%.
For COc1ccc(NC(=O)C(C)n2nc(-c3cc(C)ccc3C)c3c(c2=O)CCCC3)cc1 (stereo not given) the results were Cruzain inh noDet 1.7% and Cruzain inh Det -5.7%.
`COc1ccc([N+](=O)[O-])cc1NC(=O)C(C)c1ccccc1` (stereo not given) gave Cruzain inh noDet -3.9%, Cruzain inh Det -7.0% and NS1 function inh -1.5%.
CC(NCc1ccc(S(N)(=O)=O)cc1)C(=O)N1CCc2ccccc21 (stereo not given) was read as NS1 function inh 14.3%.
C=CCn1c(SCC(=O)N2CC(=O)Nc3ccccc32)nc2scc(-c3cccs3)c2c1=O was read as Cruzain inh noDet 10µM*, Cruzain inh Det -1.7% and NS1 function inh 1.5%.
For COc1ccc(/C=C/C(=O)Nc2ccc(C(N)=O)cc2)cc1OC the results were NS1 function inh 2.6%.
For O=C(CC(c1cccs1)N1Cc2ccccc2C1=O)Nc1ccc(Cl)cc1 (stereo not given) the results were Cruzain inh noDet 2.0% and Cruzain inh Det -3.7%.
For Oc1ccccc1C1=NN(c2ccccc2)C(c2ccc(F)cc2)C1 (stereo not given) the results were NS1 function inh 6.6%.
`CN(C)c1ncc2nc(-c3ccc(F)cc3)c(=O)n(CCC#N)c2n1` gave Cruzain inh noDet 9.5% and Cruzain inh Det 3.2%.
Screening CC(C)CC(C(=O)Nc1oc(-c2ccccc2)c(-c2ccccc2)c1C#N)N1C(=O)c2ccccc2C1=O (stereo not given) returned Cruzain inh noDet 3.16µM*, Cruzain inh Det -3.4% and NS1 function inh 12.1%.
`CCc1ccc2[nH]c(=O)c(C(c3nnnn3CC3CCCO3)N3CCCc4ccccc43)cc2c1` (stereo not given) gave Cruzain inh noDet 14.7%, Cruzain inh Det -6.7% and NS1 function inh -28.5%.
CC(=O)N1CCc2cc(S(=O)(=O)NC(Cc3ccccc3)C(=O)NCc3ccccc3)ccc21 (stereo not given) was read as Cruzain inh noDet -2.9% and Cruzain inh Det -4.1%.
COc1ccccc1NS(=O)(=O)c1cc(NC(=O)/C=C/c2cccs2)ccc1N1CCOCC1 was read as Cruzain inh noDet 25.1µM*, Cruzain inh Det -8.0% and NS1 function inh 14.1µM*.
`CC(C)Nc1ccc(C(CC(N)=O)NC(=O)c2ccc(Br)cc2)cc1[N+](=O)[O-]` (stereo not given) gave NS1 function inh 1.7%.
Screening COc1ccc(NS(=O)(=O)c2ccc(N3CCCC3)c(NC(=S)Nc3cccc(C)c3C)c2)cc1 returned Cruzain inh noDet inconclusive, Cruzain inh Det -16.9% and NS1 function inh 26.2%.
